Screening results as filed in PubChem.
uPA generation – inhibitors of cell surface uPA generation. cell surface uPA generation assay, qHTS. Potency, µM (series often up to 38.3 µM), inactives show top-dose activity change, negative = inhibition, most hits filed as inhibitors. hit rate 0.31% among 330,000. AID 540303; active = well fitted inhibition curve with a large enough effect; inconclusive = small, poorly fitted or top-dose-only effect; inactive = no such curve, though single readings can be large or run the other way; tested in mouse RAW 264.7 cells; note: % is set by controls: 0 for no effect and ±100 for the full control effect; nearly all actives have a fitted effect of over 55% in size
NPC1 prom act – NPC1 promoter activation; Potency, µM (series often up to 9.22 µM), for inactives: at the top dose activation, usual class: activators; Huh7 NPC1 promoter luciferase reporter, 24 h; hit rate 2.4% among 320,000; note: % of control where 0% means no effect; nearly all actives have a fitted effect of over 60% in size
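Cells: Huh7 expressing luciferase under the NPC1 promoter, 1500/well. Seeded 2 h, compound added, incubated 24 h at 37 °C. Luciferase reagent, 10 min ambient, then luminescence.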
ELG1 genotoxic – genotoxicity induction in ELG1-luciferase HEK293T cells. HEK293T ELG1-luciferase reporter, luminescence, 16 h. Potency, µM (top dose mostly 46 µM), inactives show top-dose activity change, positive = activation, actives largely listed as activators. hit rate 1.3% among 330,000. AID 504466; note: % of control where 0% means no effect; nearly all actives have a fitted effect of over 60% in size
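Genotoxic stress is detected as increased luminescence from luciferase-tagged ELG1 in HEK293T cells, measured with ONE-Glo after a 16 hr treatment at 37 °C.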
FLuc counter – inhibits or activates purified firefly luciferase, miR-21 counter-screen | P08659 | purified FLuc, Km substrates, luminescence inhibition | Potency, µM (titrated, usually from 57.5 µM), for inactives: top-dose activity change, negative = inhibition, most hits filed as inhibitors | hit rate 6.9% among 360,000 | AID 588342;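 note: plate controls were vehicle for no effect and reference inhibitor for full effect; nearly all actives have a fitted effect of over 55% in size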
Target sequence (P08659 whole entry, looked up): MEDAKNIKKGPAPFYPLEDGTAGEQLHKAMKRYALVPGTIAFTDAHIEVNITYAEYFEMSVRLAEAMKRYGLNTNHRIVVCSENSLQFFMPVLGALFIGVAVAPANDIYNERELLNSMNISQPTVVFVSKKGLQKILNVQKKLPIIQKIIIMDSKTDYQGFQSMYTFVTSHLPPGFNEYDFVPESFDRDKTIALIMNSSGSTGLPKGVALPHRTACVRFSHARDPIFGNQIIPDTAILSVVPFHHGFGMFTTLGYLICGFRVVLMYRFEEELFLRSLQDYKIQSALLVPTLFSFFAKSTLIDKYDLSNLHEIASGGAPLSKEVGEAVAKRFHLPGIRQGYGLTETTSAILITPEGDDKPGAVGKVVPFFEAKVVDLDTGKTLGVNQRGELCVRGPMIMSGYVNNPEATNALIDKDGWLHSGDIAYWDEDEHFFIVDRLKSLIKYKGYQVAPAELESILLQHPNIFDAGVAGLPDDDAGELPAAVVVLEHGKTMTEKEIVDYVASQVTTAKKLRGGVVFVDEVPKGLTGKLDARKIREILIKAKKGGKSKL
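Purified P. pyralis luciferase, 10 nM final, with Km-level 10 uM D-luciferin and 10 uM ATP in 50 mM Tris acetate pH 7.5, 10 mM Mg acetate, 0.01% Tween-20, 0.05% BSA; 6-point qHTS titration about 60 µM downward; luminescence read.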
SMN2 splice up – SMN2 splice variant enhancement. Potency, µM (top dose mostly 46.1 µM), inactives show at the top dose activity change, positive = activation, actives largely listed as activators. HEK293 SMN2-luciferase splicing reporter, luminescence, 30-36 h. hit rate 2.8% among 210,000; note: % of control where 0% means no effect; nearly all actives have a fitted effect of over 55% in size
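HEK293 cells carry an SMN2 […]–luciferase reporter in which exon 7 inclusion puts luciferase in frame. Cells were plated 10-12 h before compound addition, then incubated 30-36 h at 37C. ONE-Glo luminescence was read; sodium butyrate at 4.5 mM final served as control.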
Rab9 prom act – Rab9 promoter activation; hit rate 2.8% among 320,000; Potency, µM (titrated, usually from 9.22 µM), without a hit: at the highest dose activation, negative = inhibition, usual class: activators; Huh7 Rab9 promoter-luciferase reporter, luminescence, 24 h; AID 485297; note: % of control where 0% means no effect; nearly all actives have a fitted effect of over 60% in size
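Rab9 promoter-driven luciferase in stably transfected Huh7 cells; 1500 cells/well rested 2 h, exposed to compound in DMSO for 24 h at 37 °C, 5% CO2. Luminescence read 10 min after adding luciferase reagent at ambient temperature.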
The depositor's hits bear a star; u = inconclusive; x = no result shown; [ ] = dose if it differs, or a comment. A selection: hits, their analogues and other compounds. The true share with any hit is near 7.3%. Unless noted, calls come from the whole dose curve; as a rule, active = well fitted curve in the direction sought with a large enough effect; inconclusive = small, poorly fitted or top-dose-only effect, or another doubt; inactive = no such curve, though single readings can be large; an effect the other way counts as inactive or inconclusive. Potency is the fitted concentration of half-maximal effect.

SMILES | uPA generation | NPC1 prom act | ELG1 genotoxic | FLuc counter | SMN2 splice up | Rab9 prom act
N/C(=N\OC(=O)c1cccc(Br)c1)c1ccc(Br)cc1 | -1.5% | 24.2% | 12.2% | u | -5.1% | 11.4%
CCCCn1c(O)c(/C=C/C=C/C=Nc2ccccc2)sc1=S | 1.4% | -13.2% | 4.9% | 10.7µM* | -57.2% | 1.0%
CCOC(=O)c1cccc(NC(=O)/C=C/c2cccc([N+](=O)[O-])c2)c1 | x | -0.5% | 1.8% | -11.0% | -22.2% | 16.1%
O=C(c1cc(S(=O)(=O)N2CCC3(CC2)OCCO3)ccc1F)N1CCCCC1 | -1.6% | -1.4% | -9.1% | -1.0% | 10.8% | -4.0%
COc1cccc(NC(=O)c2cc3cccc(OC)c3o/c2=N\O)c1 | x | 2.82µM* | u | 0.536µM* | x | 0.708µM*
Cc1cccc(Nc2nc3c(s2)CCCC3)c1 | -3.3% | u | u | 4.78µM* | 28.2%[1.84 µM] | 3.55µM*
COc1ccc(-c2noc(CN(C(C)C)S(=O)(=O)c3ccc(Br)cc3)n2)cc1 | x | x | x | 4.6% | 1.4% | x
COc1ccc(Oc2ncc3nc(-c4ccccc4)c(=O)n(Cc4cccs4)c3n2)cc1 | x | x | x | x | -25.9% | x
N#C/C(=C\c1ccccc1)c1nc(-c2cc3c(ccc4ccccc43)oc2=O)cs1 | x | x | x | -6.5% | 4.8% | x
COc1ccc2nc(NC(=O)c3cccc(OCc4c(C)noc4C)c3)sc2c1 | -12.7% | -8.8% | -16.6% | 1.51µM* | -22.8% | 4.9%
O=C(Nc1nc2ccsc2c(=O)s1)c1ccc(F)cc1Cl | -0.9% | 0.708µM* | 9.2µM* | 0.536µM* | x | 0.562µM*
O=C(Nc1cccc(O)c1)c1ccccc1[N+](=O)[O-] | 2.9% | -4.1% | 0.7% | 5.4% | x | -8.6%
C/C(=N\Nc1cc(C)nc(-c2ccccc2O)n1)c1ccccc1 | -4.9% | -1.3% | -8.3% | 9.53µM* | -21.0% | -2.8%
COC(=O)/C(=C/c1c[nH]c2ccccc12)[N+](=O)[O-] | 3.5% | 5.0% | -2.2% | 19µM* | x | 12.1%
COc1ccc(NC(=O)c2sc(=S)[nH]c2N)cc1 | -0.2% | 1.7% | 11.3% | 16.9µM* | u | 21.1%
O=C(c1ccco1)N1CCN(c2ncnc3c(-c4ccc(Cl)cc4)nsc23)CC1 | 5.6% | 0.9% | u | 6.01µM* | x | 8.8%
COc1cc(/C=N/NC(=O)CSc2ccccn2)ccc1OC(C)C | -6.1% | 11.7% | u | 4.26µM* | x | u
COc1ccc(C(=O)Nc2ccc(NC(=O)c3ccccc3)cc2)cc1S(=O)(=O)N1CCOCC1 | -5.1% | -1.7% | 2.6% | -0.2% | x | 2.0%
S=C(NCCc1ccccc1)N1CCN(C(=S)NCCc2ccccc2)CC1 | 2.4% | -1.7% | -3.6% | -6.0% | x | -1.0%
Cc1cc(N/N=C/c2ccc(Cl)cc2Cl)nc(NCc2ccccc2)n1 | -4.6% | -9.3% | -9.2% | u | -49.0% | -10.4%
O=S(=O)(Nc1cccc(-c2ccc3nncn3n2)c1)c1cccc(F)c1 | -8.2% | -4.9% | 12.5% | 4.7% | x | -6.6%
COc1ccc2cc(-c3ccn[nH]3)ccc2c1 | -11.3% | 2.24µM* | 5.8µM* | 1.35µM* | x | 1.78µM*
Cc1csc(NC(=O)c2ccccc2O)n1 | -9.7% | u | u | 12µM* | 2.3% | u
COC(=O)N1C(/C=C/c2ccc3c(c2)OCO3)=Cc2ccccc2C1CC(C)=O (stereo not drawn) | x | x | x | x | -4.0%[9.22 µM] | x
CCOC(=O)c1c(N)sc2c(OC)c(Br)ccc12 | 2.6% | x | x | 19µM* | -10.1% | x
SMILES | uPA generation | NPC1 prom act | ELG1 genotoxic | FLuc counter | SMN2 splice up | Rab9 prom act
CCN(CC)S(=O)(=O)c1nnc(NC(=O)COc2cccc(C)c2)s1 | x | x | x | -11.2% | x | x
CC(=O)Nc1ccc(S(=O)(=O)Nc2nc3ccccc3nc2Nc2ccc3ccccc3c2)cc1 | 12.6% | -1.1% | -0.6% | 9.53µM* | u | 1.3%
Cc1cccc(-c2nc(C#N)c(N3CCCCCC3)o2)c1 | -0.2% | 22.8% | 16.4µM* | 10.7µM* | u | 17.6%
CCN(c1ccccc1)S(=O)(=O)c1nnc(NC(=O)C2CCCCC2)s1 | x | x | x | 2.69µM* | x | x
c1cnc2c(OCc3nc4ccccc4[nH]3)cccc2c1 | -13.8% | 3.98µM* | u | 9.53µM* | 11.2µM* | 2.24µM*
COc1cccc2sc(NC(=O)c3ccc(Br)s3)nc12 | 8.0% | u | u | 2.39µM* | -6.8% | u
CC(=O)c1sc(NC(=O)Cc2c(F)cccc2Cl)nc1C | -0.7% | 0.5% | -6.2% | -0.8% | x | 0.4%
O=C(OCC(=O)c1ccc[nH]1)c1ccccc1 | 2.9% | 8.1% | u | 16.9µM* | -30.0% | u
Cc1ccc(Cl)cc1NC(=O)Nc1cn(CC(C)C)c(=O)c2ccccc12 | x | x | x | 0.5% | 2.0% | x
CCCOc1ccc(/C=N/NC(=O)c2ccc(Cn3cc([N+](=O)[O-])cn3)o2)cc1 | -1.2% | 23.4% | u | 2.39µM* | -4.7% | u
CN(C)c1ccc(-c2cc(NCc3cccnc3)ncn2)cc1 | x | x | x | x | 10µM* | x
Cc1ccc(S(=O)(=O)N/N=C/c2cc([N+](=O)[O-])ccc2O)cc1[N+](=O)[O-] | -1.5% | -3.3% | 9.7% | 13.5µM* | -20.4% | 2.1%
O=C(Nc1ccc(-c2nc3ccccc3[nH]2)cc1)c1ccccc1NS(=O)(=O)c1ccc(F)cc1 | 3.8% | -4.1% | -0.2% | u | -23.9% | 6.1%
O=C(Nc1ccc(N2CCCC2)cc1)c1cccc(Cl)c1 | -10.4% | 0.316µM* | 1.16µM* | 0.675µM* | x | 0.251µM*
CCOc1cccc(/C=N/NC(=O)c2cccnc2)c1O | 10µM* | -21.5% | u | 19µM* | x | -11.4%
O=C(NCCc1ccc(Cl)cc1)c1ccc2nc[nH]c2c1 | u | 16.9% | 2.3% | u | 26.4% | 21.5%
CC1CCC/C(=N\NC(=O)Nc2ccccc2)C1 (stereo not drawn) | 0.0% | -1.0% | 5.6% | 15.1µM* | x | 0.8%
COc1ccc(S(=O)(=O)NCc2ccco2)cc1NC(=O)c1ccccc1 | -7.8% | -8.0% | -5.0% | 2.2% | x | -10.3%
COc1ccc(/C=N/NC(=O)CCn2nnc3ccccc32)cc1 | -6.7% | -4.3% | 3.5% | 13.5µM* | x | 0.8%
CCCOc1ccc(C2C(=O)N(C3CCCCCC3)CC(=O)N2CCCOCC)cc1OC (stereo not drawn) | x | x | x | -2.3% | x | x
Cc1cc(NC(=O)c2ccc3c(c2)OCO3)ccc1NC(=O)c1ccco1 | 6.0% | 11.5% | 2.7% | 21.3µM* | 17.1% | 12.3%
Cc1ccc([N+](=O)[O-])cc1NC(=S)NC(=O)c1c(Cl)cnn1C | 8.0% | -1.1% | 0.5% | 2.0% | x | -1.2%
COc1ccc(C2Nc3cccc4cccc(c34)N2)cc1Br | 6.1% | -1.5% | -3.1% | u | x | -0.5%
Cc1ccc(Nc2nc(N)nc(CSC(=S)N3CCOCC3)n2)cc1 | 10.7% | 2.82µM* | u | 15.1µM* | u | u
Cn1nnnc1SCc1ccc(C(=O)Nc2nccs2)cc1 | -13.8% | 29.8% | u | 15.1µM* | 11.2µM* | u
Cc1cc(NC(=O)CCSc2ccccc2)ccc1Br | -4.3% | 13.9% | u | 23.9µM* | u | 20.3%
COc1cc(NC(=O)c2cc(OC)c(OC)c(OC)c2)c(OC)cc1NC(=O)CN1CCCCC1 | 9.4% | -2.1% | 0.8% | 13.5µM* | 7.7% | -0.5%
